# Shiga inhibitor: A qHTS for Small Molecule Inhibitors of Shiga Toxin | Vero cells, Shiga toxin protein synthesis inhibition reporter | inhibition, % at 38.7 µM | hit rate 9.2% among 290,000; in the data active = inhibition mostly above about 28%, no sharp cut-off; inactive = mostly below about 43%; note: 0% is about no effect
# HCMV inh: qHTS Assay for inhibitors of the human cytomegalovirus (HCMV) | AID 1259415, 2018 | HFF cells, HCMV-luciferase reporter, 72 h; active compounds read low | activity change, negative = inhibition, % at 57.5 µM | hit rate 4.5% among 410,000; in the data active = activity change below about -60%; inconclusive = no clear call, values can overlap the other calls; inactive = above about -39%; note: % is set by controls: 0 for no effect and ±100 for the full control effect
#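 Human foreskin fibroblasts infected with luciferase-reporter HCMV at MOI 1 PFU/cell, compounds at two doses. Luciferase measured 72 h post infection; normalized to buffer-only basal and Salinomycin (10uM) controls.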
# HCV inhibitor: qHTS Assay for Inhibitors of Hepatitis C Virus (HCV) | Huh7.5.1 HCVcc-Cre infection, luciferase reporter, 44 h | Potency, µM (titrated, usually from 41.8 µM), for the others: at the top dose activity change, negative = inhibition, usual class: inhibitors | hit rate 3.4% among 340,000; note: potency is the fitted concentration of half-maximal effect; % is set by controls: 0 for no effect and ±100 for the full control effect
#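 After 44 h co-culture of compound, cells and HCVcc-Cre (~0.5 moi), substrate is added for 15 min at room temperature and luciferase measured over 15 sec. Cells were seeded at 1,000/well and pre-cultured 4 h.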
# Pf growth 48h: Primary qHTS for delayed death inhibitors of the malarial parasite plastid, 48 hour incubation | P. falciparum luciferase growth in erythrocytes, 48 h | Potency, µM (doses to about 28.7 µM), without a hit: at the top dose activity change, negative = inhibition, hits mostly inhibitors | hit rate 5.9% among 310,000 | AID 504832, 2011; note: potency is the fitted concentration of half-maximal effect; % is set by controls: 0 for no effect and ±100 for the full control effect
#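 Here the parasites carry a stable luciferase gene and grow inside erythrocytes in Albumax-based RPMI medium with compound for one erythrocytic cycle. Activity is scored as loss of luminescent signal.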
# Cycloheximide cs: Cycloheximide Counterscreen for Small Molecule Inhibitors of Shiga Toxin. max response, %. cell reporter, cycloheximide protein synthesis inhibition counterscreen. hit rate 12% among 300,000; in the data active = max response mostly above about 13%, no sharp cut-off; inactive = mostly below about 14%; note: read at 38.3 µM for the half of the compounds with a filed dose; 0% is about no effect
# Pf growth 96h: Primary qHTS for delayed death inhibitors of the malarial parasite plastid, 96 hour incubation; P. falciparum luciferase reporter growth, 96 h; Potency, µM (series often up to 28.7 µM), for the others: at the highest dose activity change, negative = inhibition, usual class: inhibitors; hit rate 6.9% among 320,000; AID 504834, 2011; note: potency is the fitted concentration of half-maximal effect; % is set by controls: 0 for no effect and ±100 for the full control effect
#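 Luminescence readout: decreased luciferase signal marks inhibited growth of reporter-expressing P. falciparum in infected red cells (2% hematocrit, 0.05% parasitemia final), exposed to compound two generations (96 h, 37 C, 5% CO2).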
# * hit, by the source's call; ? = inconclusive; · = no result given. The list is not random: actives were taken first. Their share in the collection is about 21%. Unless noted, calls come from the whole dose curve; as a rule, active = well fitted inhibition curve with a large enough effect; inconclusive = small, poorly fitted or top-dose-only effect, or another doubt; inactive = no such curve, though single readings can be large or run the other way.
SMILES,Shiga inhibitor,HCMV inh,HCV inhibitor,Pf growth 48h,Cycloheximide cs,Pf growth 96h
COCc1ccc(C(=O)N2CCCC(N3CCN(c4cccc(Cl)c4)CC3)C2)s1 (centres undefined),·,-1,·,·,·,·
CCOC(=O)N1CCC(NC(=O)c2cc(COc3ccccc3SC)on2)CC1,35,-39,16µM*,-12%,27*,?
Cn1c2ccccc2c2ncn(CCC3=CCCCC3)c(=O)c21,27,24,-27%,?,17*,?
CC1(C)SC2c3ccccc3C(=O)N2C1C(=O)O (centres undefined),·,18,19%,·,·,·
CCc1ccc(-c2csc3ncn(CC(=O)NCc4ccco4)c(=O)c23)cc1,30*,-32,?,?,15*,-13%
O=C(c1cc2nc(-c3ccco3)cc(C(F)(F)F)n2n1)N1CCCc2ccccc21,52,-13,5%,25%,7,?
O=C(Nc1ccc(C(=O)N2CCN(c3ccc(F)cc3)CC2)cc1)C1=CSCCO1,12,-28,-7%,?,13,?
CCCCOC(=O)Nc1ccc(S(=O)(=O)Nc2nc(C)cc(C)n2)cc1,-16,25,3%,-5%,-2,?
Cc1ccc(NC(=O)NC(=O)N(C(C)C)S(=O)(=O)c2ccc(C)cc2)cc1,31,0,19%,39%,23*,112%
CCN(CC)S(=O)(=O)c1ccc(/C=C/C(=O)OCC#N)cc1,-10,-11,4%,-2%,-3,1%
CC(C)(C(=O)N1CCC1(C)C(=O)NC1Cc2ccccc2C1)c1ccccc1 (centres undefined),·,-4,·,·,·,·
CCn1c(Cc2ccccc2)nnc1SCC(=O)c1c(N)n(C2CC2)c(=O)[nH]c1=O,·,0,-14%,?,·,9.3µM*
Cc1cc(-c2nnc(SCC(=O)Nc3ccccc3C(F)(F)F)o2)c(C)n1-c1ccccc1,58,?,9%,57%,40*,·
CC(C)Oc1ccc(CNC(=O)CN2C(=O)CCn3nc(-c4cn(C)c5ccccc45)cc32)cc1,·,31,·,·,·,·
COCCNc1nc2c(c(=O)n(C)c(=O)n2C)n1Cc1c(F)cccc1Cl,·,-19,·,·,·,·
O=C1CC(c2ccc(O)c(O)c2)Oc2c1ccc(O)c2O (centres undefined),1,60,-3%,?,5,2.1µM*
COc1ccc2[nH]c(=O)c(CNc3ccccc3)cc2c1,73*,54,10%,33%,43*,?
CCC(=O)C1=C(c2ccc(OC)c(OC)c2)N(C(=O)CC)n2c(CC)nnc2S1,-7,-63*,·,·,5,·
COc1cc(C2c3[nH]c4ccccc4c3C[C@H]3C(=O)N(C4CC4)CC(=O)N23)ccc1OC(C)C (some centres undefined),-7,5,2%,9.3µM*,-7,9.3µM*
O=C(c1cccs1)N1CCCC(c2nc3c(nnn3Cc3ccc(F)cc3)c(=O)[nH]2)C1 (centres undefined),1,19,17%,?,-2,0%
Cc1cc2c(cc1S(=O)(=O)CCC(=O)N1CCCCC1C)OCC(=O)N2 (centres undefined),·,-5,·,·,·,·
CCOC(=O)CN(Cc1cc(OC)cc(N(C)C)c1OC)C(=O)C1CC(CO[Si](C)(C)C(C)(C)C)=CN1C(=O)OC(C)(C)C (centres undefined),-5,·,·,·,5,·
COc1ccc(C)cc1NC(=O)CNC(C)C(=O)Nc1cc(Cl)ccc1Cl (centres undefined),-6,-11,-29%,?,-2,?
COc1ccccc1N(C)S(=O)(=O)c1ccc(C(=O)OCC(=O)N(C(C)C)C(C)C)cc1,-22,32,5%,0%,-3,9%
CCN(CC)CCNC(=O)c1c(C)[nH]c(/C=C2\C(=O)Nc3ccc(F)cc32)c1C,·,·,·,2.1µM*,·,2.7µM*
C[C@H](CO)N1C[C@H](C)[C@@H](CN(C)C(=O)NC2CCCCC2)Oc2c(NS(=O)(=O)c3ccc(F)cc3)cccc2C1=O,·,27,15%,·,·,·
COC(=O)C1=C(c2ccc(F)cc2F)C[C@@H]2CC[C@H]1N2C(=O)NCCNC(C)=O,·,·,0%,-9%,·,34%
